High-throughput results deposited in PubChem BioAssay by Sanford-Burnham Center for Chemical Genomics.
Shown are actives, neighbours in structure and some others; about 4% of the full set was active somewhere.
TROY NFkB inh – blocks TROY-dependent signaling in reporter cells. AID 1347056. 360,000 tested, 0.98% active. inhibition, % at 10 µM. Q293 LMP1-TROYcd NF-kB luciferase reporter, 4 h;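 active = compounds whose plate-normalised and pattern-corrected inhibition of the luciferase reporter signal at the single screening dose is 50% or more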
KKLEB tox – counter-screen for CF NF-kB inhibitors: cytotoxicity; KKLEB CF airway cells viability, ATPlite luminescence, overnight; hits give low values; cells stimulated with P. aeruginosa culture filtrate; activity change (cytotoxicity), % at 5 µM; 360,000 tested, 0.36% active;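 active = corrected activity change at or below -50% at 5 µM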
CF NFkB inh – inhibitors of cystic fibrosis induced NF-kB. inhibition, % at 5 µM. KKLEB NF-kB-GFP reporter, PAF-induced, GFP fluorescence overnight. 360,000 tested, 0.86% active;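 active = at least 50% inhibition at 5 µM, scaled per plate between neutral and stimulator controls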;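 note: PAF is a Pseudomonas aeruginosa culture filtrate used as stimulus; plate controls were PAF-stimulated DMSO wells for no effect and unstimulated DMSO wells for full effect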
TWEAK-Fn14 inh – blocks TWEAK-Fn14 interaction in a reporter cell assay; 360,000 tested, 2% active; AID 1159606; TWEAK-stimulated Fn14 reporter cells, luciferase luminescence, 8 h; inhibition, % at 10 µM; in the data active = inhibition above about 50%
HIF-2a inh – HIF-2a inhibition. 786-0 RCC cells HIF-2a reporter, luciferase luminescence, overnight. inhibition, % at 18.8 µM. 360,000 tested, 0.72% active;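 active = inhibition of the luminescence signal of 40% or more relative to plate controls, in a single-dose primary screen at 18.75 µM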
Peg3 promoter – Peg3 promoter activity inhibition | HeLa PEG-Prom luciferase reporter, luminescence, overnight | 360,000 tested, 1.7% active | inhibition, % at 20 µM | AID 588405;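 active = inhibition of at least 50% at 20 µM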
* marks the source's active call; other numbers are inactive results; nt = no result shown; ! = not active in a repeat.

SMILES	TROY NFkB inh	KKLEB tox	CF NFkB inh	TWEAK-Fn14 inh	HIF-2a inh	Peg3 promoter
COc1ccc(/C=N/n2c(C)nc3ccccc3c2=O)cc1	-37	16	-10	37	-94	-110
CC(=O)COc1ncn(-c2ccccc2)n1	nt	5	-2	87*	-17	-17
COc1ccccc1NC(=O)Nc1ccc(Cl)c(S(=O)(=O)Nc2ccccc2OC)c1	13	7	-2	30	10	22
O=[N+]([O-])c1ccc(C=CC=Cc2ccccc2)cc1	-42	11	-47	-29	-241	-255
CC1=[N+](C)c2c(ccc3cccnc23)C1(C)C	45	-1	14	78*	-21	23
CCCc1nc2ccc(Cl)cn2c1Cc1ccsc1	5	0	-10	-12	-143	-191
COc1ccc(N=Nc2ccc3ccccc3c2)c(O)c1	63*	-19	-14	81*	-75	-153
O=C(CCCc1ccccc1)NCCS(=O)(=O)N1CCN(c2ccc(F)cc2)CC1	10	-10	-18	-10	8	6
O=C(Nc1cccc(Cl)c1)Nc1ccnc(-c2cccnc2)n1	17	10	-107	53*	-73	78*
C[C@@H]1CN([C@@H](C)CO)C(=O)c2cc(NS(C)(=O)=O)ccc2O[C@@H]1CN(C)Cc1ccc(C(F)(F)F)cc1	2	3	2	13	1	2
COc1cc([C@H]2[C@@H]3CCCC[C@]3(O)CCN2CC(=O)Nc2ccc(C)cc2)ccc1O	7	-6	-13	66*	0	-9
COc1cccc(C(=O)NN2CCOCC2)c1	7	-1	29	8	13	1
COc1cccc(C=C2Cc3ccccc3C2=O)c1	-36	-11	-26	-11	-156	-123
Cc1ccc(NC(=O)c2ncn(CCCN3CCN(Cc4cccc5ccccc45)CC3)n2)cc1C	11	-14	7	-20	-24	97*
O=S(=O)(c1ccc(NC(=S)NC23CC4CC(CC(C4)C2)C3)cc1)N1CCCCC1	44	-15	40	70*	11	48
Clc1cccc(Cc2c(-c3cccc(Cl)c3)nc3c4ccccc4ccn23)c1	-69	nt	nt	5	-34	nt
O=C(O)CCCN1C(=O)/C(=C\c2ccccc2OCc2ccccc2)SC1=S	56*	1	18	-6	11	14
Nc1[nH]n2c(=O)cc(-c3ccccc3)nc2c1N=Nc1ccc(S(N)(=O)=O)cc1	-20	-7	-2	-1	10	11
Cc1ccc([C@H]2C(C(=O)O)=CCN2S(=O)(=O)c2ccc(C)cc2)cc1	nt	nt	nt	nt	1	nt
CCOC(=O)c1sc(N(Cc2ccccc2)C(=O)COC(=O)c2ccc(O)cc2)nc1C	37	-3	0	71*	-52	-65
C[C@H](CO)N1C[C@H](C)[C@@H](CN(C)C(=O)Nc2ccc(C(F)(F)F)cc2)Oc2c(NC(=O)Nc3ccc4c(c3)OCO4)cccc2C1=O	-29	20	-53	-32	-1	-8
CCN(c1ccccc1)S(=O)(=O)c1ccc(C(=O)Nc2cccc(NC(C)=O)c2)cc1	-5	-40	0	21	-4	-14
C=CCN1C(=O)S/C(=C/c2ccc(Sc3nc4ccccc4[nH]3)o2)C1=O	52*	-12	21	73*	-16	-4
CC(C)CN(C(=O)COc1ccc(-c2nnco2)cc1)C1CCS(=O)(=O)C1 (centres undefined)	15	-2	-16	-8	6	1
CNC(=S)N/N=C1\C(=O)c2cccc3cccc1c23	-62	-1	-85	97*	-38	-41
SMILES	TROY NFkB inh	KKLEB tox	CF NFkB inh	TWEAK-Fn14 inh	HIF-2a inh	Peg3 promoter
Cc1nn2c(N)c(C#N)cnc2c1-c1ccc(Cl)cc1	8	-4	9	-3	-9	-17
COC(=O)C1CCN(C(=O)COc2ccc(S(=O)(=O)N3CCOCC3)cc2Cl)CC1	-10	10	-4	-8	6	-5
CC(=O)N1c2ccc(S(=O)(=O)NCC3CCC(C(=O)Nc4ncccc4C)CC3)cc2CC1C (centres undefined)	-14	-18	12	6	9	32
Cc1ccc(NN2C(=O)C=C(c3ccc(Cl)cc3)C2=O)cc1	-37	-11	37	-27	4	105*
CCC(C)Sc1cc(-c2nc3ccc(C)cn3c2NCc2ccccc2)ccc1OC (centres undefined)	24	-32	58*	78*!	-120	96*
Cc1cccc(COC[C@H](Cc2ccccc2)N2CCN(C(=O)c3ccc(Cl)c(Cl)c3)CCC2=O)c1	28	nt	nt	-1	-4	nt
Cc1cc(NC(=O)CSc2cn(CCNC(=O)c3ccccc3)c3ccccc23)no1	15	15	-2	32	-20	-4
O=C(O)c1ccc(NNC(=S)Nc2cc(C(F)(F)F)ccc2Cl)cc1	47	13	0	69*	-6	26
CC1=C(C(=O)N(C)C)CC(CC(=O)NCCN2CCOCC2)C(=O)N1CCCN1CCCC1=O (centres undefined)	5	22	-15	7	2	-6
CC(=O)c1ccc(NC(=O)c2ccc(NC(=O)CCS(=O)(=O)c3cccs3)cc2)cc1	51*	0	16	25	-64	-289
COc1ccc(/C=C2/SC(=S)N(CCCC(=O)N3CCN(C)CC3)C2=O)cc1	9	3	4	14	69*	5
Cc1ccc(NC(=O)Nc2nnc(-c3ccccc3)o2)cc1	-45	-3	-5	-16	-151	-147
Cc1nc2cc(Cl)c(Cl)cc2n1-c1ccccn1	-8	7	8	14	-50	-40
O=C1c2cccc3cccc(c23)C(=O)N1c1ccccn1	-17	2	-12	3	9	-13
CC(=O)c1ccc(NC(=S)Nc2cccc3cnccc23)cc1	34	6	18	60*	-21	-26
O=C(CSc1nc2[nH]c(=O)cc(O)c2s1)Nc1nncs1	21	-23	4	8	2	5
CC(=O)c1cccc(NC(=S)Nc2cccc3ccccc23)c1	57*	-2	-3	37	-146	-98
